For test [1], the target named is Estrogen receptor (Homo sapiens) (UniProt P03372). In words: CCTE_Deisenroth_AIME_384WELL_LUC_Inactive: CCTE's 384-well Estrogen Receptor Transactivation Assay without AIME metabolic competence (ERTA luciferase; metabolism negative), Deisenroth Lab (AID 2284038).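 Further: hits raise estrogen receptor luciferase signal so potencies reflect agonists.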 In short, it runs like this:
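VM7Luc4E2 ER transactivation, luciferase bioluminescence after 24 h, using medium pre-incubated 2 h with S9-free alginate microspheres. Concentrations 0.002–200 uM; gain of signal fitted relative to 17beta-estradiol.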

The target is the same in test [2]. In words: CCTE_Deisenroth_AIME_384WELL_LUC_Shift: CCTE's 384-well Estrogen Receptor Transactivation Assay with AIME metabolic competence data shift (ERTA luciferase; difference in metabolism positive and negative), Deisenroth Lab (AID 2284041; active means hit-call score of the fitted dose curve at least 0.9, where 1 is the maximum; inactive means score below 0.9;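 further: shift is response with S9 minus without S9 so positive means metabolism raised ER signal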). The procedure, abridged:
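Chemicals (0.002–200 uM, 10 points) pre-incubated 2 h with alginate-encapsulated induced male Sprague Dawley rat liver S9 or S9-free, then medium applied 24 h to VM7Luc4E2 cells; luciferase. Endpoint is per-concentration difference, S9-positive minus negative.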

Test [3] concerns the target human Esterase Plasma (ES), BCHE (gene 590) (UniProt P06276). In words: NVS_ENZ_hES: NovaScreen (NVS) Enzymatic Assay for human Esterase Plasma (ES) (AID 2283157). In short, it runs like this:
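Human plasma-derived enzyme, cell-free, colorimetric readout at 0.25 h. Primary screen 25 uM in duplicate; hits (e.g. ≥30% inhibition) rerun singleton up to 50 uM. DMSO = negative control/baseline.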

For test [4], the target named is guinea pig Opioid, Kappa 1 Receptor (OpiateK), OPRK1 (gene 100135587) (UniProt P41144). In words: NVS_GPCR_gOpiateK: NovaScreen (NVS) G Protein-Coupled Receptor Assay for guinea pig Opioid, Kappa 1 Receptor (OpiateK) (AID 2283252).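 Further: active means reduced radioligand binding relative to DMSO.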 The procedure, abridged: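 Cell-free tissue prep: guinea pig cerebellar membranes, radioligand displacement, 2 h incubation. Readout: filtration plus scintillation counting. Primary single-point 25 uM duplicate; actives retested in concentration series; DMSO negative control.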
Sequence of guinea pig Opioid, Kappa 1 Receptor (OpiateK), OPRK1 (gene 100135587) (P41144 whole entry, looked up): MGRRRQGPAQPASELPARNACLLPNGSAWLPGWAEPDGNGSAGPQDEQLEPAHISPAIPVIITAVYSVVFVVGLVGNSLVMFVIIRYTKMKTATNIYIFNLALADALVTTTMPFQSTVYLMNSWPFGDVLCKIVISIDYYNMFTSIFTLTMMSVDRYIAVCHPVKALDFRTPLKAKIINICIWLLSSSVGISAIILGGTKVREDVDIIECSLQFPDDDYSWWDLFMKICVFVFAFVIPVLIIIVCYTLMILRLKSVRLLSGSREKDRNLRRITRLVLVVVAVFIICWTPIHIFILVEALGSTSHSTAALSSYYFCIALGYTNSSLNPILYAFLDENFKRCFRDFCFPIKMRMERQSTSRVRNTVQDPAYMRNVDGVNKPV

Test [5] concerns the target rat Adrenergic Receptor, Alpha 2 (Adra2), Non-selective Binding, Adra2a (gene 25083) (UniProt P22909). In words: NVS_GPCR_rAdra2_NonSelective: NovaScreen (NVS) G Protein-Coupled Receptor Assay for rat Adrenergic Receptor, Alpha 2 (Adra2), Non-selective Binding (AID 2283299). In short, it runs like this: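 Filter-based scintillation counting of radioligand binding to rat cortical membrane receptors, measured 1.25 hours post-dosing; loss of signal versus DMSO indicates displacement. Initial single-concentration duplicate at 25 uM, then concentration series.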

The target in test [6] is rat Serotonin Transporter (SERT), Slc6a4 (gene 25553) (UniProt P31652). In words: NVS_TR_rSERT: NovaScreen (NVS) Transporter Assay for rat Serotonin Transporter (SERT) (AID 2283375). In short, it runs like this: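 Radioligand binding with competitive displacement on rat forebrain membrane preparations, counted by filtration and scintillation after 1 h. Primary single-point duplicates at 25 uM; active chemicals followed up in concentration-response. DMSO served as baseline.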
Sequence of rat Serotonin Transporter (SERT), Slc6a4 (gene 25553) (P31652 whole entry, looked up): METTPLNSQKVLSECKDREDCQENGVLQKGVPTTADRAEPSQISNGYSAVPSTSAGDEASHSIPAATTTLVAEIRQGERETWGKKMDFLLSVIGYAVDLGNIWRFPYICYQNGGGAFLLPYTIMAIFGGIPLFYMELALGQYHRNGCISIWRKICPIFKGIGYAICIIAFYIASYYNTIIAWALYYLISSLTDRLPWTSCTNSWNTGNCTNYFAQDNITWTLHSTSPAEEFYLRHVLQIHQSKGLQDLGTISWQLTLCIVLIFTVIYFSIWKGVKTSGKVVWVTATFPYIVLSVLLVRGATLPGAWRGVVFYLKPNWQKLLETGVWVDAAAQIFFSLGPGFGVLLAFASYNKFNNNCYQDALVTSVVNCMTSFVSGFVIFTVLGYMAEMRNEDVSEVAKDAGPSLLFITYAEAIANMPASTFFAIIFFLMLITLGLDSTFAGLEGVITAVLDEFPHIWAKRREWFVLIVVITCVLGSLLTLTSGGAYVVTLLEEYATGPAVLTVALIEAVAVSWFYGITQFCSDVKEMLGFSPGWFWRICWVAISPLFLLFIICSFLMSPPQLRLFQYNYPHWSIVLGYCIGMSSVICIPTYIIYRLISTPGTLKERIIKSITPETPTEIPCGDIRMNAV

The target of test [7] is Estrogen receptor (Homo sapiens) + Estrogen receptor beta (Homo sapiens) (UniProt P03372+Q92731). In words: OT_ER_ERaERb_0480: Odyssey Thera (OT) 8-hour HEK293T Protein-Complementation Assay for Estrogen Receptor-alpha/-beta Heterodimer (AID 2283352). In short, it runs like this:
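Fluorescence increase from reconstituted reporter fragments, quantified by laser scanning cytometer, reflects ER-alpha/ER-beta heterodimer formation in human HEK293T cells. Exposure 8 h; positive-direction fitting against DMSO vehicle.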

For test [8], the target named is rat Androgen Receptor (AR), Ar (gene 24208) (UniProt P15207). In words: NVS_NR_rAR: NovaScreen (NVS) Nuclear Receptor Binding Assay for rat Androgen Receptor (AR) (AID 2283366). In short, it runs like this: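 Actives from a duplicate single-concentration (25 uM) primary run went on to concentration series. Displacement of radioligand was counted by filtration and scintillation, 18 h post-dose, using prostate extracts from testosterone-pretreated rats, with DMSO as baseline.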

A short description of test [9]: CCTE_Deisenroth_AIME_96WELL_CTox_Active: Cytotoxicity Assessment (CTOX) in CCTE's 96-well Estrogen Receptor Transactivation Assay with AIME metabolic competence (metabolism positive), Deisenroth Lab (AID 2284028). In short, it runs like this: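 Cytotoxicity in VM7Luc4E2 breast cells after 24 h exposure to medium from a 2 h metabolic pre-incubation with induced rat hepatic S9 in alginate microspheres; fluorescent live-cell protease readout, 10-point series 0.002–200 uM, n=4.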

Test [10] can be described thus: CCTE_Deisenroth_AIME_96WELL_CTox_Inactive: Cytotoxicity Assessment (CTOX) in CCTE's 96-well Estrogen Receptor Transactivation Assay without AIME metabolic competence (metabolism negative), Deisenroth Lab (AID 2284029). In short, it runs like this:
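Metabolism-negative mode: alginate-water lids without rat S9, 2 h pre-incubation of 10-point series (0.002 - 200 uM). Conditioned medium on VM7Luc4E2 cells 24 h; loss of fluorescent live-cell protease signal marks cytotoxicity.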

Test [11] is described as follows: TOX21_TR_RXR_BLA_Agonist_Followup_viability: Viability Assessment in the Tox21 Thyroid Hormone Receptor beta Retinoid X Receptor alpha (RXRa) Agonism Beta-lactamase (BLA) Follow-Up Assay (AID 2283970). The procedure, abridged: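 Viability counter-screen run alongside the RXRa bla follow-up: HEK293T reporter cells were treated for 16h at 37C in stripped-serum medium, then ATP was quantified by luciferase-coupled CellTiter-Glo. Decreased signal relative to DMSO marked cytotoxicity.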

The target in test [12] is PGR (gene 5241) (UniProt P06401). In words: TOX21_PR_BLA_Followup_Antagonist_ratio: Tox21 HEK293 Progesterone Receptor (PR) Antagonism Beta-lactamase Follow-Up Assay, Ratio (AID 2283934).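 Further: PR-UAS-bla HEK293T cells stimulated with 1 nM R5020 agonist for 16 hr.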 The procedure, abridged: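 Cells are plated, rested 6 hr, then dosed with test compound in DMSO and challenged with 1 nM promegestone. After 16 hr incubation, substrate loading for 2 h at room temperature precedes fluorescence reading; viability is measured in the same wells.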
Sequence of PGR (gene 5241) (P06401 whole entry, looked up): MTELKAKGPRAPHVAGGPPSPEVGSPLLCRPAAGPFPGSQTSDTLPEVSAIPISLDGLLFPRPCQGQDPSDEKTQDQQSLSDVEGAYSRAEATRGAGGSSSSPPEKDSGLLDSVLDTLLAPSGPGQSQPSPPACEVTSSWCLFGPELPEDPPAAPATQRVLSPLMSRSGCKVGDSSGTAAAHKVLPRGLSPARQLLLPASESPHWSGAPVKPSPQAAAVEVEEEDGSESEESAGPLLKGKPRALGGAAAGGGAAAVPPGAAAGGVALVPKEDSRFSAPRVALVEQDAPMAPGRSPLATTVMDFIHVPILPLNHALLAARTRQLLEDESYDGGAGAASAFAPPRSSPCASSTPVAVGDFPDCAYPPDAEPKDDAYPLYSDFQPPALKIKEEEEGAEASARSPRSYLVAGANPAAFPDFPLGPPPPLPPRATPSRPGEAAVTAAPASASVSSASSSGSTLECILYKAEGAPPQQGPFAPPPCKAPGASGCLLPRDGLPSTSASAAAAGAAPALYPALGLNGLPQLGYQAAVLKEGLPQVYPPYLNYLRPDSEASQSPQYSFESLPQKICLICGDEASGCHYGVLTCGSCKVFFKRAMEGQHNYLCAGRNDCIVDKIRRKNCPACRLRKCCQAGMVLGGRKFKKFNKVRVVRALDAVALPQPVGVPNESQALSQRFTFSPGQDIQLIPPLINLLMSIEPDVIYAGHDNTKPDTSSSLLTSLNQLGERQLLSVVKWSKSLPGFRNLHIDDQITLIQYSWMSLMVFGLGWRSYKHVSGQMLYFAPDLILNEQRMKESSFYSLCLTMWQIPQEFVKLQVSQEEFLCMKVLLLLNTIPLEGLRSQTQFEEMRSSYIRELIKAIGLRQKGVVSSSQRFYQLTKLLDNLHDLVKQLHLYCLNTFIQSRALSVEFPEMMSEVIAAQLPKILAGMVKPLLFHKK

For test [13] the target is unchanged. In words: TOX21_PR_LUC_Followup_Antagonist: Tox21 HEK293 Progesterone Receptor (PR) Antagonism Luciferase Follow-Up Assay (AID 2283938).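 Further: curve fitted upward as signal gain over DMSO baseline despite antagonist label.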 The procedure, abridged: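 Luminescence from ONE-Glo was measured 30 min after reagent addition, following 16 h exposure of HEK293-PR-A-luc cells (3,000/well, plated 5 h earlier) to DMSO-dissolved compounds at 37C; DMSO served as baseline.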

For test [14], the target named is human Vascular Endothelial Growth Factor Receptor 1 (VEGFR1), FLT1 (gene 2321) (UniProt P17948). In words: NVS_ENZ_hVEGFR1: NovaScreen (NVS) Enzymatic Assay for human Vascular Endothelial Growth Factor Receptor 1 (VEGFR1) (AID 2283226). The procedure, abridged:
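Kinase activity of recombinant human VEGFR1 was read by fluorescence after electrophoretic separation of product from substrate, 1 h post-dosing; initial duplicate single-point testing at 25 uM, followed by concentration-series follow-up, with DMSO as baseline.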

A further test relates to IYD (gene 389434). In words: CCTE_GLTED_hIYD: CCTE's human Iodotyrosine Deiodinase (xIYD) Inhibition Assay, Great Lakes Toxicology and Ecology Division (GLTED) Lab (AID 2284317).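 Further: cell-free human IYD enzyme made in baculovirus insect cells; iodide freed from monoiodotyrosine measured by cerium arsenite color change at 420 nm.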 In short, it runs like this: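 Deiodination of MIT by insect-cell-produced human IYD is measured after a 3 h incubation with test chemical. Free iodide passes through a Dowex column and accelerates Sandell-Kolthoff Ce4+ reduction, read at 420 nm; run in triplicate.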

The target of test [15] is Tyrosine-protein phosphatase non-receptor type 11 (Homo sapiens) (UniProt Q06124). In words: NVS_ENZ_hPTPN11: NovaScreen (NVS) Enzymatic Assay for human Protein Tyrosine Phosphatase Non-receptor Type 11 (PTPN11) (AID 2283202). In short, it runs like this: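 Compounds first tested in duplicate at 25 uM; those reaching ~30% inhibition rerun in singleton concentration-response, top 50 uM. Phosphatase activity measured after 0.5 h by fluorescence with mobility-shift separation, relative to DMSO.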

Test [16] can be described thus: ATG_M_06_XSP2: Attagene TRANS-FACTORIAL Multi-Species (XSP2) HepG2 Assay for M06 Transcription Factor (Internal Marker) (AID 2283811).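 Further: internal background marker reporter mRNA measured by RT-PCR and capillary electrophoresis; hits are increases in signal above the DMSO baseline.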 The procedure, abridged:
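Readout: fluorescent reporter-mRNA peaks by capillary electrophoresis after RT-PCR and HpaI digest, scored upward relative to DMSO. Transfected HepG2, 24 h chemical exposure, with 3 nM 6-alpha-fluorotestosterone and 1.5 nM norgestrel added.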

The test system of test [17] is turtle Estrogen Receptor (ERa), gene 101933533. In words: ATG_trERa_XSP2: Attagene TRANS-FACTORIAL Multi-Species (XSP2) HepG2 Assay for turtle Estrogen Receptor (ERa) (AID 2283812).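 Further: actives raise reporter signal above DMSO so AC50 reflects agonist activity.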 In short, it runs like this: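 Readout is reporter mRNA quantified by RT-PCR with capillary electrophoresis after 24 h compound exposure, increase relative to DMSO. Uses transiently transfected human HepG2 liver cells carrying a chimeric turtle ERa-Gal4 receptor driving GAL4-UAS reporters.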

The target in test [18] is Estrogen receptor beta (Homo sapiens) (UniProt Q92731). In words: ATG_hERb_XSP2: Attagene TRANS-FACTORIAL Multi-Species (XSP2) HepG2 Assay for human Estrogen Receptor (ERb) (AID 2283813).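 Further: actives raise reporter mRNA above DMSO so AC50 reflects agonist induction.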 In short, it runs like this:
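Transient TRANS reporter system in HepG2: after 24 h of chemical, RNA is reverse-transcribed, reporter cDNA amplified, FAM-labelled and sized by capillary electrophoresis. Induction of the human ERb-Gal4 reporter is measured relative to DMSO.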

Test [19] concerns the target GAL4 Transcription Factor (Internal Marker), GAL4 (gene 855828) (UniProt P04386). In words: ATG_GAL4_XSP2: Attagene TRANS-FACTORIAL Multi-Species (XSP2) HepG2 Assay for GAL4 Transcription Factor (Internal Marker) (AID 2283814).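 Further: GAL4 reporter mRNA background control in MRTU transfected cells not a receptor target.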 The procedure, abridged:
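Background-control readout: gain-of-signal fitted against DMSO. After 24 h exposure of transfected HepG2 (MRTU, GAL4-UAS reporters; 3 nM 6-alpha-fluorotestosterone, 1.5 nM norgestrel present), transcripts quantified by RT-PCR and capillary electrophoresis fluorescence.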

Where “and” joins values, the source holds several entries; their conditions need not be identical. Equal values may be shown once. Records with an inconclusive call do not appear. Calls of active or inactive are those of the source. How the source made its calls, unless noted: active means hit-call score of the fitted dose curve at least 0.9, where 1 is the maximum; inconclusive means response in the unintended direction; inactive means score below 0.9.

Sequence of Estrogen receptor beta (Homo sapiens) (Q92731 whole entry, looked up, the tested form may be a part): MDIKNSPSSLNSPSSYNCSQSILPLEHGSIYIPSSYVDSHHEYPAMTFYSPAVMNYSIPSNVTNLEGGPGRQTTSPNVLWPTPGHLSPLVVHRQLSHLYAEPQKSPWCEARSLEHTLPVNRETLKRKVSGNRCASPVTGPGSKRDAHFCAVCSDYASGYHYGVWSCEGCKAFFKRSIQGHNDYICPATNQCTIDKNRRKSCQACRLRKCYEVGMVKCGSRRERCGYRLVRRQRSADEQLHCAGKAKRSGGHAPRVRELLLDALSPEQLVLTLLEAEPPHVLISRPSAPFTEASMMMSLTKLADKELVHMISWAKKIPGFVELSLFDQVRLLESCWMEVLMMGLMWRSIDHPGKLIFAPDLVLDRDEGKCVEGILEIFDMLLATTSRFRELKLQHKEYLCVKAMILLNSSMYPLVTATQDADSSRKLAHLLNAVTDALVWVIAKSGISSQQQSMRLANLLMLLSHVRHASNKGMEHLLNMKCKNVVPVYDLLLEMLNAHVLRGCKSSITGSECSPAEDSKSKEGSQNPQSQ
Sequence of Estrogen receptor (Homo sapiens) (P03372 whole entry, looked up): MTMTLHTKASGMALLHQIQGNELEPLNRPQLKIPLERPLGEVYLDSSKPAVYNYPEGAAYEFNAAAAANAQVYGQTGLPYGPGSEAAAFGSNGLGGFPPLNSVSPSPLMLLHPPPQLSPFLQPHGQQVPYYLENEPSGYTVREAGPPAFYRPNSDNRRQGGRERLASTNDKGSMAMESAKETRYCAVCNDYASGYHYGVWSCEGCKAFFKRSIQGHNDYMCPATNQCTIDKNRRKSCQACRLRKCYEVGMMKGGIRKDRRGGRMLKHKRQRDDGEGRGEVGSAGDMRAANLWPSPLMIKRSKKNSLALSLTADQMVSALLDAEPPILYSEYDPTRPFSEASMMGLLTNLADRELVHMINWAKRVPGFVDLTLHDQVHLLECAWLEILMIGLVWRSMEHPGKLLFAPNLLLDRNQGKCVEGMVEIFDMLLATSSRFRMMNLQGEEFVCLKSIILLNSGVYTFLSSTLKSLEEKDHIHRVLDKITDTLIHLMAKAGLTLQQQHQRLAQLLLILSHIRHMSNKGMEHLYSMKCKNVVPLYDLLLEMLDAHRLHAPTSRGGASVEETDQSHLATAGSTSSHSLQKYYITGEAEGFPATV
Sequence of rat Adrenergic Receptor, Alpha 2 (Adra2), Non-selective Binding, Adra2a (gene 25083) (P22909 whole entry, looked up): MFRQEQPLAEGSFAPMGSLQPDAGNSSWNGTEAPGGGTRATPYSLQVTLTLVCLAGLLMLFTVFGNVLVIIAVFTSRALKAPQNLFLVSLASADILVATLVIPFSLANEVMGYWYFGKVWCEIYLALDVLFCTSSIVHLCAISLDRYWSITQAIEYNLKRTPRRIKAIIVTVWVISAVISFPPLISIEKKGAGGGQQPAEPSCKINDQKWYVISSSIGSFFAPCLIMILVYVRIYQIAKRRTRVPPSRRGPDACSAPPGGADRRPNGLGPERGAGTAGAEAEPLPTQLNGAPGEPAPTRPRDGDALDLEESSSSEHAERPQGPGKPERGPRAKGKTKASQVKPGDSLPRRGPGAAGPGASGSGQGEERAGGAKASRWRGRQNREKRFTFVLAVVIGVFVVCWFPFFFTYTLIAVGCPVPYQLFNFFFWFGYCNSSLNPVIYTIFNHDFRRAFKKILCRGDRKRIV
Sequence of Estrogen receptor (Homo sapiens) + Estrogen receptor beta (Homo sapiens) (P03372 whole entry, looked up, the tested form may be a part): as the sequence (P03372 whole entry, looked up) above
Sequence of Estrogen receptor (Homo sapiens) + Estrogen receptor beta (Homo sapiens) (Q92731 whole entry, looked up, the tested form may be a part): as the sequence (Q92731 whole entry, looked up, the tested form may be a part) above

For orientation: AC50 means the concentration at which the activity in the assay is half-maximal. Take `CCCCCCC1CCC(=O)O1` (stereo not given): the AC50 in [1] is 0.00129 µM (active); in test [2], 0.000196 µM (active).
With `CN(C)CCC(c1ccc(Cl)cc1)c1ccccn1` (stereo not given), the AC50 was 19.9 µM (active) in [3], 12.7 µM (active) in test [4], 13.9 µM (active) in test [5] and 2.95 µM (active) in [6].
In the case of `C=C1CC[C@H]2C[C@@H]1C2(C)C`, in [7], the result was inactive.
On to `Cc1cc(-n2nc3ccc(Cl)cc3n2)c(O)c(C(C)(C)C)c1`, for which the result in [8], in [9] and in test [10] was inactive.
`CC(C)CC(=O)O`: the result in test [11] was inactive.
Consider `c1cc[c]([Bi]([c]2ccccc2)[c]2ccccc2)cc1`, for which the concentration at half-maximal activity (AC50) with PGR (gene 5241) [12] was 16.3 µM (active). Further, in the test with PGR (gene 5241) [13], the compound was called inactive.
Regarding `CC(=O)CCc1ccccc1`, the compound was classed as inactive in test [14].
Regarding `Cc1cc2nc3c(=O)[nH]c(=O)nc-3n(C[C@H](O)[C@H](O)[C@H](O)CO)c2cc1C`, in the test with IYD (gene 389434), the AC50 was 94.2 µM (active).
Regarding `Cc1cc(O)cc(C)c1Cl`, the outcome in [15], in [16] and in [19] was inactive. For the same compound, the concentration at half-maximal activity (AC50) in [17] was 45.8 µM (active) and 16.2 µM (active); in [18], 7.77 µM (active) and 7.9 µM (active).
